Source: PubChem BioAssay (NCI)
Where “and” joins values, the source holds several entries; their conditions need not be identical. Identical values can stand only once. Compounds without any hit were thinned out: in the full panel of roughly 83,000, 20% have a hit.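 For each line, cells grew in 96-well plates with the test compound present at a single concentration for 48 hours.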 Calls of active or inactive are those of the source. The calls were made as follows: active = growth percent below 10; inactive = the rest.

Columns and labels:
Test in all cases: NCI-60 one-dose screen, 48 h (100 = growth as untreated, 0 = no growth, -100 = all killed)
Conditions in all cases: 10 µM unless noted
SR leukemia = tested on: SR leukemia
RPMI-8226 leukemia = tested on: RPMI-8226 leukemia
OVCAR-8 ovarian = tested on: OVCAR-8 ovarian
OVCAR-5 ovarian = tested on: OVCAR-5 ovarian
OVCAR-4 ovarian = tested on: OVCAR-4 ovarian
SK-OV-3 ovarian = tested on: SK-OV-3 ovarian
IGROV1 ovarian = tested on: IGROV1 ovarian
OVCAR-3 ovarian = tested on: OVCAR-3 ovarian
HS 578T breast = tested on: HS 578T breast
NCI/ADR-RES ovarian = tested on: NCI/ADR-RES ovarian
T-47D breast = tested on: T-47D breast
BT-549 breast = tested on: BT-549 breast
MDA-MB-435 melanoma = tested on: MDA-MB-435 melanoma
SW-620 colon = tested on: SW-620 colon
MCF7 breast = tested on: MCF7 breast
HCT-116 colon = tested on: HCT-116 colon
HCC-2998 colon = tested on: HCC-2998 colon
KM12 colon = tested on: KM12 colon

Structure (SMILES)	growth (SR leukemia)	growth (RPMI-8226 leukemia)	growth (OVCAR-8 ovarian)	growth (OVCAR-5 ovarian)	growth (OVCAR-4 ovarian)	growth (SK-OV-3 ovarian)	growth (IGROV1 ovarian)	growth (OVCAR-3 ovarian)	growth (HS 578T breast)	growth (NCI/ADR-RES ovarian)	growth (T-47D breast)	growth (BT-549 breast)	growth (MDA-MB-435 melanoma)	growth (SW-620 colon)	growth (MCF7 breast)	growth (HCT-116 colon)	growth (HCC-2998 colon)	growth (KM12 colon)
O=C(O)COc1ccccc1F	99.5% (inactive)	98.4% (inactive)	116% (inactive)	104% (inactive)	111% (inactive)	119% (inactive)	105% (inactive)	108% (inactive)	101% (inactive)	114% (inactive)	107% (inactive)	108% (inactive)	108% (inactive)	104% (inactive)	107% (inactive)	95.5% (inactive)	111% (inactive)	104% (inactive)
CC(=O)Oc1cc(C)c(OC(C)=O)c(C)c1C	118% (inactive)	92.1% (inactive)	99.8% (inactive)	125% (inactive)	125% (inactive)	125% (inactive)	122% (inactive)	119% (inactive)	91.1% (inactive)	95.2% (inactive)	82.2% (inactive)	117% (inactive)	105% (inactive)	105% (inactive)	91.3% (inactive)	112% (inactive)	105% (inactive)	101% (inactive)
CNc1ccc(Cl)cc1S(=O)(=O)c1ccccc1[N+](=O)[O-]	86.3% (inactive) and 88.2% (inactive)	87.3% (inactive)	105% (inactive)	90.2% (inactive) and 105% (inactive)	87.6% (inactive) and 60.6% (inactive)	120% (inactive) and 110% (inactive)	78.8% (inactive) and 104% (inactive)	105% (inactive) and 104% (inactive)	96.7% (inactive)	36.7% (inactive) and 90.6% (inactive)	85.5% (inactive) and 69.2% (inactive)	79.5% (inactive) and 86.9% (inactive)	49.6% (inactive) and 6.48% (active)	108% (inactive) and 105% (inactive)	94.3% (inactive) and 89.9% (inactive)	107% (inactive) and 90.2% (inactive)	109% (inactive)	75% (inactive) and 95.3% (inactive)
COc1cc2c(cc1O)C(=O)CCCC2	102% (inactive)	104% (inactive)	117% (inactive)	92.8% (inactive)	93.6% (inactive)	108% (inactive)	64.7% (inactive)	101% (inactive)	110% (inactive)	94.5% (inactive)	94.8% (inactive)	78% (inactive)	99.2% (inactive)	92.9% (inactive)	91.2% (inactive)	99.2% (inactive)	74.7% (inactive)	89% (inactive)
CC(C)(C)OC(=O)NCCc1ccc(N)cc1	99.5% (inactive)	91.4% (inactive)	104% (inactive)	111% (inactive)	98.8% (inactive)	101% (inactive)	104% (inactive)	106% (inactive)	96% (inactive)	99.2% (inactive)	94.8% (inactive)	98.1% (inactive)	101% (inactive)	97.6% (inactive)	99.2% (inactive)	112% (inactive)	107% (inactive)	107% (inactive)
CC(C)(C(=O)c1cccnc1)c1cccnc1	84.7% (inactive)	97% (inactive) and 92.1% (inactive)	106% (inactive) and 104% (inactive)	93.5% (inactive) and 94.5% (inactive)	110% (inactive) and 118% (inactive)	109% (inactive) and 115% (inactive)	107% (inactive) and 103% (inactive)	112% (inactive) and 118% (inactive)	94.8% (inactive) and 110% (inactive)	106% (inactive) and 67.8% (inactive)	96.2% (inactive) and 111% (inactive)	103% (inactive) and 136% (inactive)	98.6% (inactive) and 122% (inactive)	105% (inactive) and 106% (inactive)	102% (inactive) and 93.8% (inactive)	108% (inactive) and 111% (inactive)	102% (inactive)	101% (inactive) and 113% (inactive)
O=C(Nc1ccccc1)OCC(CN1CCCCC1)OC(=O)Nc1ccccc1 (configuration not stated)	82.9% (inactive)	90.6% (inactive)	92.8% (inactive) and 95.1% (inactive)	105% (inactive) and 96.7% (inactive)	76.4% (inactive) and 104% (inactive)	89.4% (inactive) and 93.8% (inactive)	68.8% (inactive) and 98.3% (inactive)	91.2% (inactive) and 101% (inactive)	91.6% (inactive)	85.6% (inactive) and 96.1% (inactive)	71.5% (inactive) and 97% (inactive)	69.7% (inactive) and 102% (inactive)	90.3% (inactive) and 97.4% (inactive)	104% (inactive) and 96.9% (inactive)	72.9% (inactive) and 96% (inactive)	69.1% (inactive) and 93.6% (inactive)	94% (inactive) and 98.4% (inactive)	93% (inactive) and 101% (inactive)
O=c1[nH]c(=O)n(C2OC(CO)C(O)C2O)cc1I (configuration not stated)	96.1% (inactive) and 114% (inactive)	107% (inactive)	98.9% (inactive) and 95.7% (inactive)	107% (inactive) and 104% (inactive)	100% (inactive) and 102% (inactive)	110% (inactive) and 102% (inactive)	103% (inactive) and 106% (inactive)	117% (inactive) and 121% (inactive)	108% (inactive) and 98.3% (inactive)	109% (inactive) and 97.4% (inactive)	105% (inactive) and 100% (inactive)	143% (inactive) and 108% (inactive)	106% (inactive) and 95% (inactive)	101% (inactive)	89% (inactive) and 107% (inactive)	109% (inactive) and 95.8% (inactive)	109% (inactive) and 95.8% (inactive)	109% (inactive) and 100% (inactive)
O=C(O)c1cccc(Br)c1	90.2% (inactive) and 100% (inactive)	103% (inactive) and 104% (inactive)	108% (inactive) and 100% (inactive)	100% (inactive) and 98.7% (inactive)	99.5% (inactive) and 105% (inactive)	104% (inactive) and 106% (inactive)	105% (inactive) and 104% (inactive)	100% (inactive) and 105% (inactive)	124% (inactive) and 101% (inactive)	98.1% (inactive) and 106% (inactive)	92.3% (inactive) and 83.4% (inactive)	104% (inactive)	114% (inactive) and 107% (inactive)	112% (inactive) and 104% (inactive)	98.7% (inactive) and 98.2% (inactive)	99.7% (inactive) and 97.6% (inactive)	122% (inactive) and 103% (inactive)	101% (inactive) and 106% (inactive)
COC(=O)c1nc(N)nc(C(=O)OC)c1C(=O)c1cccc2ccccc12	105% (inactive)	109% (inactive)	117% (inactive)	103% (inactive)	108% (inactive)	121% (inactive)	117% (inactive)	132% (inactive)	108% (inactive)	103% (inactive)	109% (inactive)	133% (inactive)	108% (inactive)	118% (inactive)	94.5% (inactive)	111% (inactive)	106% (inactive)	110% (inactive)
CC1OS(=O)OC1C (configuration not stated)	93.5% (inactive)	105% (inactive) and 106% (inactive)	101% (inactive) and 97.9% (inactive)	102% (inactive) and 97.6% (inactive)	104% (inactive) and 100% (inactive)	99.6% (inactive) and 118% (inactive)	105% (inactive)	103% (inactive) and 106% (inactive)	98.3% (inactive)	107% (inactive) and 99.7% (inactive)	93% (inactive)	105% (inactive) and 104% (inactive)	99.3% (inactive) and 101% (inactive)	105% (inactive) and 98.3% (inactive)	91.2% (inactive) and 93.9% (inactive)	105% (inactive) and 102% (inactive)	99.3% (inactive) and 118% (inactive)	107% (inactive) and 97.5% (inactive)
CC1NC(C)c2ccc3ccccc3c2O1 (configuration not stated)	96.8% (inactive)	97.3% (inactive)	104% (inactive)	108% (inactive)	111% (inactive)	106% (inactive)	115% (inactive)	106% (inactive)	108% (inactive)	105% (inactive)	108% (inactive)	107% (inactive)	111% (inactive)	111% (inactive)	92% (inactive)	102% (inactive)	110% (inactive)	111% (inactive)
COc1ccccc1OCC(O)CO (configuration not stated)	116% (inactive) and 124% (inactive)	76.7% (inactive)	115% (inactive) and 104% (inactive)	103% (inactive)	110% (inactive) and 101% (inactive)	106% (inactive) and 121% (inactive)	123% (inactive) and 114% (inactive)	107% (inactive) and 125% (inactive)	61.7% (inactive) and 107% (inactive)	100% (inactive) and 107% (inactive)	91.4% (inactive) and 105% (inactive)	107% (inactive)	76.7% (inactive) and 96.1% (inactive)	101% (inactive) and 109% (inactive)	94.1% (inactive) and 105% (inactive)	106% (inactive) and 102% (inactive)	95% (inactive) and 86.1% (inactive)	98% (inactive) and 108% (inactive)
CC(=O)Nc1ccc(OC(C)=O)cc1	115% (inactive)	-25.4% (active) and 104% (inactive)	8% (active) and 101% (inactive)	35.7% (inactive) and 97.5% (inactive)	98.7% (inactive)	-4.1% (active) and 121% (inactive)	23.7% (inactive) and 113% (inactive)	2.02% (active) and 113% (inactive)	29.7% (inactive) and 118% (inactive)	-11.9% (active) and 106% (inactive)	78.1% (inactive) and 103% (inactive)	11.9% (inactive) and 103% (inactive)	-29.5% (active) and 107% (inactive)	26% (inactive) and 94.2% (inactive)	91.8% (inactive)	-14.7% (active) and 104% (inactive)	-28.8% (active) and 112% (inactive)	2.42% (active) and 112% (inactive)
